Source: PubChem BioAssay AID1159580 (chemical genetic matrix, 2015)
Where “and” joins values, the source holds several entries; their conditions need not be identical. Equal entries are not always repeated. About 2,000 (36%) of roughly 5,500 compounds were called active. About 18% were inconclusive and are not listed. Some of the results follow. Values without a mark were called inactive. Cut-off read from the data, not from the text of the source: active = normalized growth mostly below about 0.91 (no sharp cut-off); inconclusive = no clear call, values can overlap the other calls; inactive = mostly above about 0.92.

Experiment: chemical genetic growth profiling, strain panel (AID 1159580);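 note: tested at 20 µM; growth read once vehicle control cultures reached saturation at 30 °C; 1 = growth at the plate median or of vehicle wells; lower values mean less growth of the strain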
Conditions: S. cerevisiae deletion strains, growth OD

CCc1nc(N)nc(N)c1-c1ccc(Cl)cc1
normalized growth (locus YAL013W, strain DEP1, active compounds read low): 1.02
normalized growth (locus YAL021C, strain ccr4, active compounds read low): 0.951
normalized growth (locus YAL026C, strain drs2, active compounds read low): 0.967
normalized growth (locus YAL030W, strain snc1, active compounds read low): 0.977
normalized growth (locus YBL061C, strain skt5, active compounds read low): 0.97
normalized growth (locus YBR009C, strain hhf1, active compounds read low): 0.997
normalized growth (locus YBR021W, strain FUR4, active compounds read low): 1.02
normalized growth (locus YBR023C, strain chs3, active compounds read low): 0.999
normalized growth (locus YBR171W, strain sec66, active compounds read low): 0.969
normalized growth (locus YBR229C, strain ROT2, active compounds read low): 1.01
normalized growth (locus YBR231C, strain swc5, active compounds read low): 0.971
normalized growth (locus YBR279W, strain paf1, active compounds read low): 0.994
normalized growth (locus YCL011C, strain gbp2, active compounds read low): 0.978
normalized growth (locus YCL016C, strain dcc1, active compounds read low): 0.997
normalized growth (locus YCL029C, strain bik1, active compounds read low): 0.988
normalized growth (locus YCL061C, strain MRC1, active compounds read low): 0.958
normalized growth (locus YCL069W, strain vba3, active compounds read low): 0.986
normalized growth (locus YCR088W, strain abp1, active compounds read low): 0.977
normalized growth (locus YDL005C, strain med2, active compounds read low): 0.972
normalized growth (locus YDL035C, strain GPR1, active compounds read low): 0.995
normalized growth (locus YDL040C, strain nat1, active compounds read low): 0.973
normalized growth (locus YDL074C, strain BRE1, active compounds read low): 0.987
normalized growth (locus YDL101C, strain DUN1, active compounds read low): 1
normalized growth (locus YDL134C, strain PPH21, active compounds read low): 1.01
normalized growth (locus YDL185W, strain tfp1, active compounds read low): 1
normalized growth (locus YDL192W, strain arf1, active compounds read low): 1
normalized growth (locus YDR001C, strain nth1, active compounds read low): 0.969
normalized growth (locus YDR069C, strain doa4, active compounds read low): 0.898 (active)
normalized growth (locus YDR101C, strain arx1, active compounds read low): 0.987
normalized growth (locus YDR137W, strain rgp1, active compounds read low): 1.02
normalized growth (locus YDR150W, strain NUM1, active compounds read low): 1.01
normalized growth (locus YDR159W, strain sac3, active compounds read low): 0.955
normalized growth (locus YDR162C, strain NBP2, active compounds read low): 1.01
normalized growth (locus YDR195W, strain ref2): 0.979
normalized growth (locus YDR297W, strain sur2, active compounds read low): 0.987
normalized growth (locus YDR318W, strain mcm21, active compounds read low): 0.976
normalized growth (locus YDR334W, strain swr1, active compounds read low): 0.936
normalized growth (locus YDR335W, strain msn5, active compounds read low): 0.973
normalized growth (locus YDR388W, active compounds read low): 0.974
normalized growth (locus YDR392W, strain spt3, active compounds read low): 1.02
normalized growth (locus YDR502C, strain sam2, active compounds read low): 0.996
normalized growth (locus YEL003W, strain gim4, active compounds read low): 0.97
normalized growth (locus YEL037C, strain rad23, active compounds read low): 0.969
normalized growth (locus YEL061C, strain CIN8 (second series), active compounds read low): 0.966
normalized growth (locus YEL061C, strain CIN8, active compounds read low): 1.01
normalized growth (locus YER015W, strain faa2, active compounds read low): 0.985
normalized growth (locus YER016W, strain bim1, active compounds read low): 1.01
normalized growth (locus YER110C, active compounds read low): 0.999
normalized growth (locus YER111C, strain swi4, active compounds read low): 0.983
normalized growth (locus YER155C, strain BEM2 (second series), active compounds read low): 0.933
normalized growth (locus YER155C, strain BEM2, active compounds read low): 1.01
normalized growth (locus YER167W, strain BCK2, active compounds read low): 1.01
normalized growth (locus YFR010W, strain ubp6, active compounds read low): 0.931
normalized growth (locus YGL078C, strain dbp3, active compounds read low): 1
normalized growth (locus YGL086W, strain mad1, active compounds read low): 0.994
normalized growth (locus YGL167C, strain pmr1, active compounds read low): 0.981
normalized growth (locus YGL173C, strain kem1, active compounds read low): 0.982
normalized growth (locus YGL227W, strain vid30, active compounds read low): 0.959
normalized growth (locus YGL240W, strain doc1, active compounds read low): 0.97
normalized growth (locus YGL248W, strain PDE1, active compounds read low): 1.01
normalized growth (locus YGL253W, strain hxk2, active compounds read low): 0.97
normalized growth (locus YGR078C, strain PAC10, active compounds read low): 1
normalized growth (locus YGR135W, strain pre9, active compounds read low): 0.979
normalized growth (locus YGR229C, strain SMI1, active compounds read low): 1.01
normalized growth (locus YGR252W, strain gcn5, active compounds read low): 0.981
normalized growth (locus YHR013C, strain ard1, active compounds read low): 0.886
normalized growth (locus YHR027C, strain rpn1, active compounds read low): 0.976
normalized growth (locus YHR030C, strain SLT2, active compounds read low): 1.01 and 1.05
normalized growth (locus YHR079C, strain IRE1 (second series), active compounds read low): 0.987
normalized growth (locus YHR079C, strain IRE1, active compounds read low): 1.07
normalized growth (locus YHR094C, strain hxt1, active compounds read low): 1
normalized growth (locus YHR129C, strain ARP1, active compounds read low): 1.01
normalized growth (locus YHR142W, strain chs7, active compounds read low): 0.95
normalized growth (locus YHR200W, strain rpn10, active compounds read low): 1
normalized growth (locus YIL066C, strain RNR3, active compounds read low): 1.01
normalized growth (locus YIL073C, strain SPO22, active compounds read low): 1.31
normalized growth (locus YIL125W, strain kgd1, active compounds read low): 1.01
normalized growth (locus YIR030C, strain dcg1, active compounds read low): 1
normalized growth (locus YJL092W, strain hpr5, active compounds read low): 0.956
normalized growth (locus YJL095W, strain BCK1 (second series), active compounds read low): 0.979
normalized growth (locus YJL095W, strain BCK1, active compounds read low): 0.982 and 1.04
normalized growth (locus YJL115W, strain asf1, active compounds read low): 0.961
normalized growth (locus YJL129C, strain trk1, active compounds read low): 0.927
normalized growth (locus YJL134W, strain LCB3, active compounds read low): 1.01
normalized growth (locus YJL154C, strain vps35, active compounds read low): 0.954
normalized growth (locus YJL164C, strain tpk1, active compounds read low): 1
normalized growth (locus YJL166W, strain qcr8, active compounds read low): 0.944
normalized growth (locus YJL168C, strain set2, active compounds read low): 1
normalized growth (locus YJL187C, strain SWE1 (second series), active compounds read low): 0.982
normalized growth (locus YJR043C, strain POL32, active compounds read low): 0.992
normalized growth (locus YJR066W, strain TOR1, active compounds read low): 0.994
